Data as given in PubChem BioAssay.
Active and inactive are the calls of the source.

Test: S. cerevisiae RM11-1a growth modifiers, primary screen, strain RM11-1a, OD600, basal, 24 h (AID 1177);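 also: cultures grown under basal conditions with no added stressor; test concentration not given here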
Details: OD600, 24 h, higher = more signal, called active from +8 up or from −8 down

z-score, inactive:
COc1cc2c(cc1O)C(C1CC1)N(Cc1cccc(OC(F)(F)F)c1)CC2 (stereo not drawn) 0.002
C=CC[C@]1(C(=O)N2CCOCC2)COC(c2ccc(OCCCO)cc2)=N1 -0.19
C=CC[C@]1(C(=O)N2CCCCC2)N=C(c2ccc(OCCCO)cc2)O[C@H]1c1ccccc1CN=[N+]=[N-] 0.0349
COc1ccc(CCNC(=O)[C@@]2(Sc3ccc(C)cc3)CC(=O)N(Cc3ccccc3C(F)(F)F)[C@@H]2c2ccc(CO)cc2I)cc1 -1.77
O=C1N(CCS(=O)(=O)c2ccccc2)c2ccccc2[C@H]2OC(c3ccc(OCCCO)cc3)=N[C@@]12Cc1ccccc1 2.01
CCCCC[C@H]1OC[C@@]23C=C(Br)[C@@H](CC12)[C@@]1(CO1)C3=O (stereo partly drawn) -0.984
COC(=O)[C@@]1(Cc2ccc(OC)cc2)[C@H]2c3cc(C(=O)N(C)C)n(Cc4ccc(OC(F)(F)F)cc4)c3C[C@H]2CN1C(=O)c1ccccc1 1.63
CCC#CCN(Cc1ccccc1Br)[C@H](/C=C/C1CC1)[C@@H](O)Cc1ccccc1 -2.7
CC[C@@H]1O[Si](C(C)C)(C(C)C)c2c1cc(-c1cc(C)c(OC)c(C)c1)nc2-c1ccc(Oc2ccccc2)cc1 -0.0894
CCCNC(=O)[C@@]1(C)c2ccccc2C(=O)N(c2ccc(C)cn2)[C@H]1c1ccc(CO)cc1 -0.306
[N-]=[N+]=Nc1ccccc1[C@@H]1OC(c2ccc(OCCCO)cc2)=N[C@]1(Cc1ccccc1)C(=O)N1CCCCC1 1.08
COc1ccc([Si](C)(C)[C@@H]2[C@@H](CCO)O[C@]3(C(=O)N(Cc4ccccc4)c4ccc(N5C(=O)c6cccc7cccc5c67)cc43)[C@H]2C)cc1 4.59
COc1cccc(C)c1NC(=O)O[C@H]1[C@H](OC(=O)Nc2ccc3c(c2)OCO3)[C@@H](OC(=O)Nc2ccc3c(c2)OCO3)[C@@H](OC)O[C@@H]1CO 2.4
Cc1cc(C)c(C(O)C2C=CC3C(=O)N(c4ccccc4)C(=O)C3N2Nc2ccccc2F)c(C)c1 (stereo not drawn) 1.56
CCCC1(C(=O)OC)C=C2C(=C(C)C(=O)C2C)CN1 (stereo not drawn) 0.338
O=C(NCCN1CCOCC1)[C@@H]1c2ccccc2C(=O)N(Cc2ccccc2Cl)[C@H]1c1ccc(CO)cc1 0.593
C=C(/C(=C/C[C@H](OC(C)=O)c1ccc(CO)o1)c1cnc2ccccc2c1)C(C)C 0.376
CCOC(=O)C[C@H]1[C@H](OC(=O)Cc2ccc3c(c2)OCO3)[C@@H](NC(=O)c2ccc3ccccc3n2)c2cc(OCCCO)ccc2N1C(=O)c1ccc2ccccc2n1 -2.19
[N-]=[N+]=Nc1ccccc1C[C@]1(C(=O)NCCN2CCOCC2)COC(c2ccc(OCCCO)cc2)=N1 -0.71
COc1ccc(CCNC(=O)[C@@H]2c3ccccc3C(=O)N(C3CCCCC3)[C@H]2c2ccc(CO)cc2)cc1 0.726
COCCOC(=O)N1C(=O)[C@@]2(c3ccccc31)[C@H](C(=O)NC[C@H](O)c1ccccc1)[C@H]1C(=O)O[C@H](c3ccccc3)[C@H](c3ccccc3)N1[C@@H]2c1ccc(O)cc1 1.64
COC(=O)[C@]1(CCS(=O)(=O)c2ccccc2)N=C(c2ccc(OCCCO)cc2)O[C@@H]1c1ccccc1N=[N+]=[N-] 2.53
CC(C)C(CO)N1C(=O)[C@@H]2C3C(=O)OCCC/C=C\[C@H]3OC23C=CCN(c2ccc4ccccc4c2)C(=O)[C@@H]13 (stereo partly drawn) -0.259
CN1C2C=C(CCCO)C(C3C(=O)N(C(N)=O)C(=O)C32)C1C1CC1 (stereo not drawn) -0.18
NCCCCCNC(=O)[C@@H]1C[C@@H]2C(=O)N[C@@H](CCCCN)C(=O)N2[C@@H]1c1ccc(O)cc1 2.39
CCCCCC1=C2CNC(C)(C(=O)OC)C=C2C(C)C1=O (stereo not drawn) 1.18
COc1ccc(CCNC(=O)[C@@]2(c3ccc([N+](=O)[O-])cc3)CC(=O)N(C3CCCCC3)[C@@H]2c2ccc(CO)cc2)cc1 1.14
COCCOC(=O)N1C(=O)[C@@]2(c3cc(C#CCC(C(=O)OC)C(=O)OC)ccc31)[C@H](c1ccc(OCCO)cc1)N1[C@H](c3ccccc3)[C@H](c3ccccc3)OC(=O)[C@H]1[C@@H]2C(=O)N1CCc2cc(OC)c(OC)cc2C1 3.32
